Assay outcomes (PubChem)
Sampled rows, rich in hits. Any-hit rate of the full collection: about 11%.
ALDH1A1 block: ALDH1A1 (human) enzyme inhibition | hit rate 7.3% among 220,000 | Potency, µM (doses to about 75.3 µM), for inactives: top-dose activity, negative = inhibition, hits mostly inhibitors | P00352 | Purified ALDH1A1, NADH fluorescence, propionaldehyde substrate; active = well fitted inhibition curve with a large enough effect, not every such curve was filed as active; inconclusive = small, poorly fitted or top-dose-only effect, or another doubt; inactive = no such curve, though single readings can be large or run the other way;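 note: potency is the fitted concentration of half-maximal effect; plate controls were no enzyme wells and a reference inhibitor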
HPGD inh: HPGD (human) dehydrogenase inhibition. purified HPGD, NADH fluorescence kinetic, PGE2 substrate. AID 894. P15428. hit rate 4.3% among 150,000. Potency, µM, for inactives: at the top dose activity change, negative = inhibition, hits mostly inhibitors; active = well fitted inhibition curve with a large enough effect, not every such curve was filed as active; inconclusive = small, poorly fitted or top-dose-only effect, or another doubt; inactive = no such curve, though single readings can be large or run the other way; note: potency is the fitted concentration of half-maximal effect; % is set by controls: 0 for no effect and ±100 for the full control effect
Target sequence (P15428 whole entry, looked up): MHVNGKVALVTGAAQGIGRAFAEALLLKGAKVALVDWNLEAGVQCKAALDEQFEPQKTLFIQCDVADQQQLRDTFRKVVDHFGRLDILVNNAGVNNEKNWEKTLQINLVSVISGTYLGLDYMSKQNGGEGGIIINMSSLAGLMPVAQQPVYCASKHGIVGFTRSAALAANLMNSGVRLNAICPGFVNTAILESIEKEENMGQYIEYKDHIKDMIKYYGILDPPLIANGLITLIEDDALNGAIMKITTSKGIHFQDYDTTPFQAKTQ
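NADH formation kinetics: reaction with 30 uM PGE2 and 1 mM NAD+ (final), 20 nM enzyme, Tris-HCl pH 8 with Tween 20, after 15 min compound preincubation at room temperature. Fluorescence change, last versus first of five reads.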
HTT ATP protect: cytoprotection in Huntington HTT-Q103 PC12 cell model. hit rate 0.14% among 230,000. Potency, µM (highest dose often 56.4 µM), without a hit: cytoprotection (ATP increase), actives largely listed as activators. PC12 HTT-Q103 induced, cytoprotection, ATP luminescence, 40 h; note: potency is the fitted concentration of half-maximal effect; % of control where 0% means no effect; nearly all actives have a fitted effect of over 45% in size
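Compounds added alongside 100 nM tebufenozide, which induces toxic Q103 huntingtin exon 1-GFP in stable PC12 cells; surviving cells quantified by luminescent ATP measurement. Medium: phenol red-free DMEM, 5% equine and 5% calf serum.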
GoLoco inh red: RGS12 GoLoco-Gai1 interaction inhibition; P63096; Gai1:RGS12 GoLoco peptide FP, rhodamine, 10 min; Potency, µM (doses to about 61.6 µM), inactives show at the highest dose activity, negative = inhibition, most hits filed as inhibitors; hit rate 0.44% among 230,000; AID 880; active = well fitted inhibition curve with a large enough effect, not every such curve was filed as active; inactive = no such curve, though single readings can be large or run the other way; note: potency is the fitted concentration of half-maximal effect; % is set by controls: 0 for no effect and ±100 for the full control effect; nearly all actives have a fitted effect of over 30% in size
Target sequence (P63096 whole entry, looked up): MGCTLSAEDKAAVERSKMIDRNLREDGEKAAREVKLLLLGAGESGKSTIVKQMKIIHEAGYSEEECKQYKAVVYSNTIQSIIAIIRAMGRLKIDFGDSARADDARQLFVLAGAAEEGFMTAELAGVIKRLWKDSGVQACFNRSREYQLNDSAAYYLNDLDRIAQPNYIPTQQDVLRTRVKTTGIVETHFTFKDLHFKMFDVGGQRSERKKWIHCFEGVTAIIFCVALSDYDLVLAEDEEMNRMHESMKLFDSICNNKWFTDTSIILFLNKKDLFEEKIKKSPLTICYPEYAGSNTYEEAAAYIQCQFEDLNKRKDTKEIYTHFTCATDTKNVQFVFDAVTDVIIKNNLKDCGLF
PNC assembly inh: blocks assembly of the perinucleolar compartment; activity change (PNC), negative = inhibition, % at 10 µM; hit rate 3.1% among 140,000; PC3M PTB-GFP, PNC prevalence imaging, 16 h; active compounds read low; AID 2417;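 active = readout at or below -70, meaning at least 70% loss of cells showing the perinucleolar compartment, a nuclear body marking cancer cells; inconclusive = readout between -30 and a set limit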;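 note: plate controls were DMSO wells for no effect and camptothecin positive control wells for full effect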
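PC3M cells stably expressing PTB-GFP, 750–1000 cells/well, treated 16 h at 37 °C with compound (23 nl of library stock), in duplicate. After paraformaldehyde fixation and Hoechst stain, imaged at 20x; PNC prevalence scored by image analysis.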
HTT aggregate: reduces HttQ103-GFP aggregates in PC12 cells | Potency, µM (doses to about 46.1 µM), for inactives: at the top dose activity change, negative = inhibition, hits mostly inhibitors | PC12 HttQ103-GFP aggregates, Acumen cytometry, 40 h | hit rate 1.1% among 220,000; note: potency is the fitted concentration of half-maximal effect; % is set by controls: 0 for no effect and ±100 for the full control effect; nearly all actives have a fitted effect of over 60% in size
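Ecdysone-promoter PC12 model expressing HTT exon 1 Q103 fused to GFP, induced by tebufenozide at 100 nM final. Compounds titrated; aggregates sized 1–25 µm scored on a 488 nm laser cytometer.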
The depositor's hits bear a star; ? = inconclusive; nt = no result shown; ! = not confirmed by another sample; [ ] = remark or other dose. Unless noted, calls come from the whole dose curve; as a rule, active = well fitted curve in the direction sought with a large enough effect; inconclusive = small, poorly fitted or top-dose-only effect, or another doubt; inactive = no such curve, though single readings can be large; an effect the other way counts as inactive or inconclusive.

SMILES	ALDH1A1 block	HPGD inh	HTT ATP protect	GoLoco inh red	PNC assembly inh	HTT aggregate
COc1cccc(C(=O)Nc2nc(-c3ccncc3)cs2)c1	20µM*	nt	-24.9%	49.3%	nt	2.7%
O=C(O)CCCCCNc1ccc2nsnc2c1[N+](=O)[O-]	-4.8%	28.2µM*	-10.9%[1.9 µM]	-1.0%	15.4	-21.9%
CN(C)S(=O)(=O)c1nc(Cl)c2[nH]cnc2n1	3.9%[13.5 µM]	-6.9%	3.4%[10 µM]	-4.9%[14.2 µM]	nt	nt
CCN(CC)c1ccc(/C=N/NC(=O)c2ccco2)cc1	10µM*	-28.7%	-29.4%[10 µM]	6.5%	-93.8*	?
COc1ccc(OC)c(/C=C2\S/C(=N/NC(=O)c3ccc4ccccc4c3)NC2=O)c1	?	3.98µM*	18.7%[10 µM]	20.9%	23.0	?
N/C(=N\OC(=O)c1cccc2ccccc12)c1ccncc1	nt	nt	-0.3%[10 µM]	4.3%	nt	3.2%[9.22 µM]
O=C1CCCC2=C1C(c1ccc(Cl)cc1)N1C(=O)CCSC1=N2 (stereo not drawn)	4.5%	?	17.4%[10 µM]	11.8%	-100.0*	-15.5%
O=S(=O)(O)c1cc(O)c2c(N=Cc3ccccc3O)cc(S(=O)(=O)O)cc2c1	?	-24.6%	2.2%[10 µM]	-33.5%[14.2 µM]	nt	nt
Cn1c(=O)[nH]c(=O)c2c1nc(SCCN1CCCCC1)n2CCCc1ccccc1	?	28.2µM*	6.1%[10 µM]	2.4%	?	-2.9%
Cn1c(CNC(=O)c2ccc(F)cc2)nc2ccccc21	6.3%	-10.2%	-5.8%	-1.8%	-29.0	-9.8%
COc1ccc(C2C3C=CCC(c4cccc(-c5ccc(C)cc5)c4)C3C(=O)N2Cc2ccccc2)cc1Cl (stereo not drawn)	nt	nt	-46.8%[10 µM]	3.2%	nt	?
O=C(NCc1cccnc1)C(=O)Nc1ccc2c(c1)OCO2	2.4%	nt	9.3%[10 µM]	4.2%	nt	9.9%
CCC1(C(=O)OC)NC(c2ccco2)C2C(=O)N(c3ccc(F)cc3)C(=O)C21 (stereo not drawn)	17.8µM*	nt	-1.9%[10 µM]	0.1%	nt	-10.8%[9.22 µM]
C=CCNC(=O)/C(C#N)=C/c1ccc(OS(=O)(=O)c2ccc(C)cc2)c(OC)c1	25.1µM*	28.2µM*	nt	-2.4%	-19.8	21.4%
N#CCCN(Cc1cccnc1)C(=S)NCc1ccco1	17.8µM*	nt	-15.7%	-16.3%	nt	3.4%
CCN(/N=C/C=C/c1ccccc1)c1cc(=O)n(C)c(=O)[nH]1	0.5%	-26.4%	-5.3%[10 µM]	-0.5%	?	1.1%
CCOCc1nnc(NC(=O)c2cc(Cl)ccc2OC)s1	?	14.1µM*	7.9%	4.6%	24.0	-3.6%
O=C(c1cnccn1)N1CCC[C@@]2(CCN(c3cccc(-c4ccccc4)c3)C2)C1	-9.0%	-12.3%	-5.8%	8.9%	nt	nt
NCCNS(=O)(=O)c1ccc(N)cc1	6.1%[13.5 µM]	-1.0%	6.4%[10 µM]	1.8%[14.2 µM]	nt	nt
Cc1ccc(Cn2c(SC3CCOC3=O)nc3ccccc3c2=O)cc1 (stereo not drawn)	?	-9.4%	19.1%[10 µM]	0.2%	103.1	-7.4%
Cc1nc(N2CCOCC2)c2nc(-c3ccccc3)n(CCCN(C)C)c2n1	?	?	-46.9%	4.5%	nt	nt
CN(Cc1ccco1)c1ncnc2ccc(-c3ccccc3C(F)(F)F)cc12	-9.0%	nt	2.1%	6.5%	nt	nt
CC1=C(C(=O)N(C)C)C(c2ccc(N3CCOCC3)cc2)NC(=O)N1 (stereo not drawn)	-1.2%	nt	-8.2%	18.3%	nt	2.5%
CCn1c(Cl)c(C=O)s/c1=N\S(=O)(=O)c1ccccc1	nt	nt	-96.8%[10 µM]	179.6%	nt	1.41µM*
Cc1ccc2oc3c(c(=O)c2c1)C(c1cccc(Cl)c1)N(CCCN1CCOCC1)C3=O (stereo not drawn)	12.6µM*	-0.2%	5.7%[10 µM]	6.9%	?	-30.6%
SMILES	ALDH1A1 block	HPGD inh	HTT ATP protect	GoLoco inh red	PNC assembly inh	HTT aggregate
Cc1cc(O)ccc1C1(c2ccc(O)cc2C)OC(=O)c2ccccc21	10.8%	-12.0%	5.3%[1.9 µM]	-2.2%	-8.6	9.4%
COCCNC(=S)N/N=C(\C)c1ccc(O)cc1	17.5%	-14.6%	-8.1%[1.9 µM]	3.9%	0.4	-2.9%
Cc1ccc(C(NC(=O)N2CCOCC2)C(Cl)Cl)cc1F (stereo not drawn)	20µM*	4.5%	11.5%[10 µM]	-0.6%	?	10.5%
Cc1cc(C)n(-c2nc3c(c(=O)[nH]c(=O)n3C)n2Cc2cccc(Br)c2)n1	0.5%	15.8µM*	18.9%[0.074 µM]	-9.3%	-7.5	5.2%
O=C(/C=C/c1c[nH]c2ccccc12)c1ccccc1	3.16µM*	15.8µM*	-27.8%[10 µM]	-5.1%	31.3	17.7%
CCCC(=O)Nc1ccc(Sc2ccc([N+](=O)[O-])cc2)cc1	-14.8%	17.8µM*	20.9%[10 µM]	-6.0%	13.3	?
CC(C)C[C@@H](CC(=O)N[C@@H](CCCN)CC(=O)N[C@@H]1CCNC[C@H]1C(=O)N[C@H](CC(=O)N[C@@H](CCC(=O)O)CC(=O)O)Cc1c[nH]c2ccccc12)NC(=O)[C@@H]1CNCC[C@H]1N	-13.0%	-5.2%	3.5%[1.9 µM]	-0.3%	nt	nt
CC(C)CNC(=O)CC(=O)N/N=C/c1ccc(Br)cc1	0.891µM*	15.8µM*	-34.1%	9.3%	28.2	?
CC(=O)Nc1cc(C(=O)N2CCCC2)ccc1S(=O)(=O)c1ccc(C)cc1	-6.5%	-9.3%	-3.1%	4.1%	15.6	5.6%
CO[C@]12C[C@@H](COC(=O)c3cncc(Br)c3)CN(C)[C@@H]1Cc1cn(C)c3cccc2c13	6.8%	0.5%	2.8%[1.9 µM]	12.6µM*!	nt	-10.2%
CC(=O)Nc1c(O)[nH]c2ccccc12	13.2%	-8.4%	-15.1%[10 µM]	-11.6%	-98.0*	8.8%
NC(=O)c1c(NC(=O)CN2CCCC2)sc2c1CCCC2	17.8µM*	?	12.5%[10 µM]	1.3%	-20.3	9.7%
CN1CCN(C(=O)c2c(NC(=O)c3ccco3)sc3c2CCC(C(C)(C)C)C3)CC1 (stereo not drawn)	12.6µM*	-18.9%	0.4%	2.6%	5.0	?
O=C1C2=CC[C@H]3C(=O)N(c4cccc(Oc5ccccc5)c4)C(=O)[C@@H]3[C@@H]2[C@H](O)[C@@H]2O[C@H]12	-2.9%[13.5 µM]	nt	?	nt	nt	nt
N#Cc1c(-c2ccco2)c2c([nH]c1=S)CCCC2	20µM*	15.8µM*	-8.8%[10 µM]	-4.6%	?	12.6%
Cc1c(Cl)cccc1NC(=O)CCCN1C(=O)CCC1=O	3.9%	-13.5%	-5.7%	-6.7%	9.3	-16.8%
O=C(O)[C@H](O)[C@@H](O)[C@H](O)[C@H](O)CO	nt	nt	?	-3.9%	nt	7.0%
COc1cccc(/C=N/NC(=O)CSc2nnc(C)n2-c2ccccc2)c1O	2.6%	-7.5%	-54.3%	16.4%	34.1	7.94µM*
C=C1C[C@@]23C[C@@]1(O)CCC2[C@@]12C=CC(O)[C@](C)(C(=O)O1)C2C3C(=O)O (stereo partly drawn)	4.3%	-5.1%	nt	-4.8%	nt	nt
Cc1ccc(NC(=S)NC(=O)c2ccccc2)cc1NC(=S)NC(=O)c1ccccc1	3.55µM*	nt	-7.2%[10 µM]	62.7%	nt	-6.9%[9.22 µM]
